Compound activity as filed in PubChem.
PTAP TSG101 blk: blocks PTAP/TSG101 interaction to inhibit HIV-1 budding. Q99816. Fluorescence polarization, FITC-PTAP peptide / Tsg101 binding. Potency, µM (highest dose often 115 µM), for the others: at the highest dose activity change, negative = inhibition, hits mostly inhibitors. 340,000 tested, under 10 active; active = well fitted inhibition curve with a large enough effect in the main read-out, with a control signal flat, not every such curve was filed as active; inconclusive = small, poorly fitted or top-dose-only effect, or effect the other way, or a change in a side signal; inactive = no such curve, though single readings can be large or run the other way; note: % of control where 0% means no effect
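Steps: Tsg101 binding domain dispensed (10 uM final), compounds pinned in DMSO, FITC-labeled PTAP-motif peptide added (50 nM final); after 20 min binding at room temperature, polarization measured.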
AT treatment: potential ataxia-telangiectasia treatment; Potency, µM (doses to about 57.5 µM), for the others: at the highest dose activation, most hits filed as activators; F2112 A-T fibroblasts, KAP-1 phosphorylation AlphaLISA; neocarzinostatin DNA damage 30 min before lysis; AID 485349; 320,000 tested, 0.19% active; note: % of control where 0% means no effect; nearly all actives have a fitted effect of over 45% in size
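ATM-like activity read as KAP-1 phosphorylation via AlphaLISA donor/acceptor antibody pairs after lysis and 6 hr at 25C. Cells were ATM-null patient fibroblasts (F2112, hTERT), dosed 60 min, then exposed to the DSB inducer NCS for 30 min.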
a7 integrin act: activates integrin-mediated alleviation for muscular dystrophy. 350,000 tested, 0.064% active. Potency, µM (highest dose often 38.3 µM), for inactives: top-dose activation, most hits filed as activators. alpha7betagal myoblasts, beta-gal FDG fluorescence, 48 h;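 note: 100% = response of the positive control SU9516; nearly all actives have a fitted effect of over 60% in size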
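alpha7betagal+/- myoblasts (passage 13, 250/well) treated 48 h at 37C with compounds at 1:260 dilution of DMSO stock. Lysed, then beta-galactosidase activity read as FDG fluorescence (ex 480/em 540) after 30 min, with pre-read for autofluorescence.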
Mito fusion act: inhibitors of mitochondrial division or activators of mitochondrial fusion. S. cerevisiae fusion-defective mutant growth rescue, CellTiterGlo 48 h. Potency, µM (highest dose often 46.1 µM), for the others: at the highest dose growth rescue (activation), actives largely listed as activators. 320,000 tested, 0.23% active; note: % of control where 0% means no effect; nearly all actives have a fitted effect of over 45% in size
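Temperature-sensitive fusion-defective S. cerevisiae (e.g. fzo1-1, mgm1-5) were grown with compound in YPEG medium (3% ethanol, 3% glycerol) for 48 hours at 37C. Growth rescue was measured as viability by CellTiterGlo luminescence after 10 minutes at ambient.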
GALK inhibitor: blocks human galactokinase activity. AID 1868. 270,000 tested, 0.007% active. Potency, µM (doses to about 57.5 µM), for the others: at the top dose activity change, negative = inhibition, most hits filed as inhibitors. Purified GALK, Kinase-Glo residual ATP luminescence; note: % is set by controls: 0 for no effect and ±100 for the full control effect
Target sequence (P51570 whole entry, looked up): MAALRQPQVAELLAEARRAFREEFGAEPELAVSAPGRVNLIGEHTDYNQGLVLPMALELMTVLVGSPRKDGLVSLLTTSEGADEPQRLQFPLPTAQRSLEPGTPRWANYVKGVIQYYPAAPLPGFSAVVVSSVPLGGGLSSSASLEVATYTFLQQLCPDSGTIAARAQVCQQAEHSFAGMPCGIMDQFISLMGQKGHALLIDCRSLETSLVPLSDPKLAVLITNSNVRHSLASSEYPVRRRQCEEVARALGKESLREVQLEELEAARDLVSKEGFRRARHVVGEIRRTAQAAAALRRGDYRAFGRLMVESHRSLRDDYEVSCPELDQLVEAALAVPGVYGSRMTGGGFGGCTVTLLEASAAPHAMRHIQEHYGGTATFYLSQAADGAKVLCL
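5 nM enzyme, 35 uM ATP, 100 uM galactose, 20 mM HEPES pH8.0, 5 mM MgCl2; 1 h RT; residual ATP by Kinase-Glo Plus luminescence, qHTS format.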
S-ASM inh: inhibitors of human secretory acid sphingomyelinase. 340,000 tested, 0.006% active. placental ASM, HMU-PC fluorogenic substrate, 60 min. Potency, µM (titrated, usually from 57.5 µM), for inactives: at the top dose activity change, negative = inhibition, actives largely listed as inhibitors. AID 504937. P17405
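Fluorogenic HMU-PC substrate (9 uM final) is turned over by placental ASM in 60 min at 37 C after a 10 min compound preincubation. Reaction ended by alkaline stop (pH 10), with fluorescence read at 386/447 nm.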
Starred values were filed as active, the others as inactive; i = inactive; u = inconclusive; x = no result given. Only some compounds are listed: those with a hit (about 0.46% of all), similar ones and a draw of the others. Unless noted, calls come from the whole dose curve; as a rule, active = well fitted curve in the direction sought with a large enough effect; inconclusive = small, poorly fitted or top-dose-only effect, or another doubt; inactive = no such curve, though single readings can be large; an effect the other way counts as inactive or inconclusive. Potency is the fitted concentration of half-maximal effect.

SMILES	PTAP TSG101 blk	AT treatment	a7 integrin act	Mito fusion act	GALK inhibitor	S-ASM inh
CN(C)C(=S)Nc1cccc(C(F)(F)F)c1	-3%	-1%	10µM*	-4%	-1%	1%
O=C(COC(=O)c1cc([N+](=O)[O-])ccc1N1CCOCC1)Nc1cccc(F)c1	-6%	28%	u	-2%	-1%	-11%
O=C(Cc1ccc(Cl)cc1)N1CCN(c2ccccc2)CC1	-4%	22µM*	22%	u	-2%	-1%
C=CCC(C)(NCc1ccccc1)c1ccc(C)cc1 (stereo not drawn)	-1%	40µM*	-37%	-3%	0%	3%
CNC(=O)c1ccsc1NC(=O)c1ccc2c(c1)CCCC2	-4%	7%	8%	5.6µM*	x	u
c1ccc2sc(Nc3nc4cc5c(cc4s3)OCO5)nc2c1	-1%	3%	-36%	14µM*	0%	224%
COc1cc2c(c(OC)c1OC)-c1c(cc(OC)c(OC)c1OC)C[C@H](C)[C@H](C)C2	-9%	u	-20%	-15%	0%	-1%
C=CCc1ccc(OCC(O)CN2CCN(c3ccccc3)CC2)c(OC)c1 (stereo not drawn)	1%	20µM*	-44%	-22%	5%	-1%
c1ccc(CN2CCCC3(CCCN(Cc4nc(CC5CC5)no4)C3)C2)cc1 (stereo not drawn)	-4%	2%	8.9µM*	-4%	-1%	-1%
O=C(CSc1nncn1-c1ccccc1)Nc1ccccc1	0%	-9%	-16%	-1%	0%	-1%
C=C(C)CC(c1ccccc1)N(C(C)=O)c1ccco1 (stereo not drawn)	-2%	0%	16%	0%	8%	3%
Nc1c(C(=O)c2ccc(Cl)cc2)oc2ccccc12	1%	10%	5%	25µM*	4%	1%
CC12CCC(C(=O)N3CCc4ccccc43)(CC1=O)C2(C)C (stereo not drawn)	2%	-5%	15%	14µM*	-4%	-3%
N=c1n(CC(=O)c2ccc(Br)cc2)c2ccccc2n1Cc1ccccc1	1%	22µM*	-16%	-14%	x	-20%
c1ccc(Oc2cc(-c3ccccc3)nc(-c3ccccc3)n2)cc1	-3%	8%	15%	3%	0%	2%
CCC(=O)Nc1nc2ccc3nc(C)sc3c2s1	2%	-5%	22%	18%	2%	-7%
C[C@H]1CC[C@H]2C(=O)N3[C@H](c4ccccc4Br)[C@@H](C)CC[C@H]3C(=O)N2[C@@H]1c1ccccc1Br	x	1%	x	22µM*	x	x
CCCCN(CCCC)CCNC(=O)c1cn(C)c2ccc(S(=O)(=O)N(C)C3CCCCC3)cc2c1=O	-5%	-5%	10µM*	-1%	-1%	13%
CCn1ncc(Br)c1C(=O)Nc1sc2c(c1C(N)=O)CCC2	0%	1%	u	20µM*	0%	-1%
O=C(N/N=C/c1cn(-c2cccs2)nc1-c1ccccc1)c1ccccc1Cl	-3%	7%	-32%	18µM*	1%	u
O=C(c1cc(-c2ccc(Cl)s2)nc2ccccc12)N1CCCC1	1%	x	10%	x	x	35%
O=C(O)c1ccc(Nc2c3ccccc3nc3ccccc23)cc1	-8%	28µM*	-17%	-4%	0%	i
Cc1ccn2c(NCc3ccccc3)c(-c3cccc(SC4CCCCC4)c3)nc2c1	4%	u	-45%	x	x	193%
COc1cc(S(=O)(=O)NCCc2c(C)[nH]c3ccc(C)cc23)ccc1Br	x	x	x	2%	x	x
Cc1ccc(Nc2nc(N)c([N+](=O)[O-])c(N3CCOCC3)n2)cc1C	0%	-7%	20%	-29%	-2%	-7%
SMILES	PTAP TSG101 blk	AT treatment	a7 integrin act	Mito fusion act	GALK inhibitor	S-ASM inh
COCCN(CCOC)S(=O)(=O)c1ccc(C(=O)Nc2c(C)n(C)n(-c3ccccc3)c2=O)cc1	-1%	-5%	6%	1%	9%	0%
O=C(NC1CCN(Cc2ccccc2)CC1)c1ccccc1Cl	-2%	10%	28%	-1%	x	-4%
COC(=O)c1ccccc1NC(=O)NN1CCN(C)CC1	0%	1%	40%	-1%	5%	2%
COc1cc2c(c(OC)c1OC)-c1c(cc3c(c1OC)OCO3)C1OC2[C@@H](C)[C@H]1C (stereo partly drawn)	0%	29%	16%	11%	0%	5%
O=C(N/N=C/c1cn(-c2cccs2)nc1-c1ccccc1)c1ccc(O)cc1	-1%	1%	4%	4%	1%	-5%
CC(=O)c1c(C)[nH]c(C(=O)OCc2cccc(C)c2)c1C	-2%	3%	-6%	35µM*	16%	-7%
CN(Cc1ccc(C(F)(F)F)cc1)C(=O)c1ccc(Oc2ccccc2)cc1	1%	-3%	-9%	-17%	0%	-8%
CN(Cc1ccco1)c1ncnc2ccc(-c3cccc(Cl)c3)cc12	x	-10%	x	15%	x	x
Cc1ccc(N2CC(C(=O)NCCC3=CCCCC3)CC2=O)cc1 (stereo not drawn)	-9%	2%	16%	16%	x	x
CCCCN(CCCC)CC(O)COc1ccccc1Br (stereo not drawn)	2%	18%	-38%	-1%	2%	-1%
CC(C)CSC1=NSC2=NC(=O)/C(=C\c3coc4ccccc4c3=O)C(=N)N12	u	6%	-29%	0%	-25%	-14%
CCC1CCCCN1CC(C)(C)NS(=O)(=O)c1ccccc1 (stereo not drawn)	-3%	35µM*	-12%	6%	0%	-1%
CCOC(=O)c1c(-c2ccccc2)csc1NC(=O)C(C)NCCCN1CCOCC1 (stereo not drawn)	0%	-1%	11%	11%	2%	0%
COC(=O)C1SCC2C(=O)N(Cc3ccc(F)cc3)CC(=O)N21 (stereo not drawn)	0%	1%	8.9µM*	-4%	7%	0%
CC(=O)Nc1ccccc1OCC(=O)NCC(F)(F)F	1%	1%	11%	1%	10%	9%
CC(C)c1ccc(OCC(=O)Nc2ccccc2C(=O)N2CCOCC2)cc1	-1%	-2%	-1%	3%	-1%	2%
Cc1ccc(CCNC(=O)C2CC(c3cccc(F)c3)=NO2)cc1 (stereo not drawn)	-2%	14µM*	0%	27%	5%	0%
N#Cc1c(-c2cccc(Cl)c2)[nH]c(=S)[nH]c1=O	-2%	0%	-16%	3%	-2%	10%
Cc1nc2c(ccc3nc(NC(=O)Cc4cccc5ccccc45)sc32)s1	1%	5%	-9%	11µM*	x	-16%
Cc1c(Cl)cccc1Nc1nc(N)nc(CSc2nc3ccccc3s2)n1	-3%	0%	-5%	8.9µM*	0%	-10%
